Measurements: the supplement of paper PMC6555819

What was measured:
Assay in all cases: PBM binding z-score (relative to random genomic background probes); higher = stronger binding; sequences stand for … in GC…GCGATTGACAGCGTAGAATGAAGG
[1] = test system: RARb homodimer (NR concentration 270 nM)
Outline: (§1)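 Scanned fluorescence from custom Agilent 4×180K protein-binding microarrays was regression-normalized. Binding z-scores use random background probes as reference. Ligand-free nuclear receptor dimers were incubated on the arrays for 1 h and detected with antibodies against each partner (one per run).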

[2] = test system: RARg:RXRa (NR concentration 270 nM, RXRa partner concentration 90 nM)
Outline: as §1

[3] = test system: RARg homodimer (NR concentration 270 nM)
Outline: as §1

[4] = test system: RXRa DBDmut IVT, anti-RXR (DBD mutation: RXRa K156A/R161A, NR concentration 90 nM)
Outline: as §1

[5] = test system: RXRa homodimer (NR concentration 180 nM)
Outline: as §1

[6] = test system: THRa:RXRa (NR concentration 90 nM, RXRa partner concentration 90 nM)
Outline: as §1

[7] = test system: THRa homodimer (NR concentration 90 nM)
Outline: as §1

[8] = test system: VDR homodimer (NR concentration 270 nM)
Outline: as §1

Row | Sequence | PBM binding z-score [1] | PBM binding z-score [2] | PBM binding z-score [3] | PBM binding z-score [4] | PBM binding z-score [5] | PBM binding z-score [6] | PBM binding z-score [7] | PBM binding z-score [8]
1 | GGAACGAGGGCAAAGCTGATAGCATCTGTCGACG | 0.567 | 1.03 | 1.5 | 2.13 | 0.836 | 0.546 | -0.597 | 0.452
2 | TCATATAGGTAATACAGGTGAACGTCGGCATCTA | 0.903 | 0.819 | 0.771 | 1.86 | 1.55 | 1.18 | 0.563 | 0.482
3 | CCTTACGGGTCACTGACACGTTATAGCATTTGGA | 2.9 | 4.76 | 4.47 | 2.05 | 4.94 | 2.5 | 0.436 | 0.844
4 | CCTGCTAGGTTATGGTCAGCTAATCTACAGTATG | 0.748 | 0.34 | 0.636 | 0.299 | 0.0468 | 0.383 | -0.417 | -0.337
5 | GCTCACGGGTCAAAGGTTATAGCATGAATAGAAT | 3.32 | 6.64 | 4.64 | 2.36 | 9.1 | 3.78 | -0.0294 | 1.19
6 | GCTGCTAGGGCAGGTTGGTCAGCTAACGGGTACG | 0.705 | -0.148 | 0.544 | -0.241 | -0.467 | -0.443 | -0.665 | -0.232
7 | ACTTACGGGTAAACGAGGTTATAGCACGCGTATA | 1.12 | 0.939 | 0.812 | 0.819 | 1.57 | 3.64 | 0.765 | 1.45
8 | CCAGACCGGTGAGAAGGTAACTCAGCCTCGATTA | 0.199 | 0.0096 | 0.0397 | -0.539 | -0.308 | -0.0126 | -0.0326 | 0.281
9 | TCATATAGGTAAAGCTGAAAGTCGAACGATATGA | -0.67 | 0.267 | 0.377 | 0.431 | 0.587 | -0.286 | -1.16 | -0.537
10 | CCTTACGGATCACTGACAGGTTATAGCATTTGGA | 0.537 | 0.614 | 0.579 | 0.744 | 0.347 | 0.372 | 0.628 | 0.612
11 | TCAGACTGGTGAAGGTAACTCAGGTACGCAGTCG | -0.0938 | -0.218 | -0.262 | 0.596 | 0.463 | 0.985 | 0.0816 | -0.271
12 | GGAACGAGGGCATTCGAGTTTATAGCATGGCGAT | 0.829 | 1.22 | 1.53 | 3.83 | 0.915 | 3.48 | -0.483 | 4.64
13 | GGAACGAGGGCATTCGATTTGATAGCATGGCGAT | 0.884 | 1.28 | 1.49 | 3.11 | 1.01 | 1.09 | -0.234 | 1.9
14 | TCTTGTAGATCAATAGAGGTGAAGAAAGTGCGCT | 0.962 | 0.365 | 0.434 | 0.561 | 0.577 | 2.59 | -0.132 | -0.534
15 | CATACAGGGTCAGCTAGTCCAGAGTAGGGACGGC | 2.88 | 4.26 | 4.24 | 1.65 | 4.04 | 2.86 | 0.757 | 1.68
16 | ACTTACGGGTCAACGAGGCTATAGCACGCGTATA | 3.07 | 5.01 | 4.51 | 2.15 | 5.06 | 3.35 | 0.239 | 1.55
17 | ATACCGAGGTGATCGTGAGGTCGTTGATACTAAC | 1.77 | 2.74 | 0.682 | 0.849 | 1.91 | 3.52 | 2.44 | 2.85
18 | TAGCCTAGGTCATGCGGGCCAGTAGAGTGTCGGC | 3.12 | 3.98 | 4.71 | 0.541 | 3.5 | 2.96 | 0.801 | 0.486
19 | CCTTACGGATCACGAGGTTATAGCACGACGAGCG | 1.15 | 0.741 | 0.714 | 0.575 | 1.62 | 1.52 | 1.08 | 1.06
20 | ACTAGCAGACCAAGTTTGGGTCACTCAAACAAAG | 1.57 | 0.911 | 0.702 | -0.0274 | 0.79 | 1.98 | 0.78 | 0.00842
21 | TTACCAAGGTGAAAGGTCGTTAATGCACGCCTTG | 2.23 | 3.93 | 2.08 | 0.25 | 5.05 | 3.23 | 0.834 | 0.976
22 | CCTGCTAGGTCAATGGGCAGCTAAAGCAGCTCGC | 2.4 | 3.12 | 4.03 | 0.674 | 1.35 | 1.99 | 0.0215 | -0.152
23 | ACTATTAGTTGACTTAGGGCAACAGATACGACGC | 0.775 | 0.939 | 1.03 | 0.406 | 0.426 | 1.48 | 0.0505 | 0.162
24 | CCAGACAGGTGACAAGGTAACTCAGCCTCGATTA | 0.759 | 0.862 | 0.728 | 0.06 | 0.446 | 1.24 | 0.784 | -0.45
25 | CAAACTAGGTCACAGAGGTCAAAGTCCGTGCGTA | 5.8 | 7.58 | 7.69 | 3.5 | 8.16 | 4.79 | 3.15 | 7.24
26 | ACAGACAGGTGATGAAGGTCACTCAGGCTATCAT | 3.75 | 3.15 | 2.94 | 0.355 | 2.67 | 2.81 | 0.677 | 1.51
27 | CAAACTAGGTCACGAAAGGTCTAAGTCGAATGAC | 3.98 | 5.04 | 5.84 | 1.6 | 4.23 | 4.1 | 1.73 | 0.873
28 | CGAACGTGGGCATGAGTTGATAGCAAATGCCGAT | -0.844 | -0.563 | -0.218 | 0.0414 | -0.376 | -0.695 | -1.12 | -0.195
29 | GCTAGTTGGTCAGTAAAAGGTCGCACACCGGTCG | 2.98 | 2.68 | 1.8 | 0.145 | 1.95 | 1.61 | 0.192 | 0.447
